# Measured values reported in PubChem BioAssay AID1910 (Broad Institute, 2009).
# About 950 (0.32%) of roughly 300,000 compounds were called active. This is one part of a sample in which actives are shown more often than they occur. Unmarked numbers belong to inactive results.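 The calls were made as follows: active = mean activation of at least 10% of the iron chelator positive control signal, with at least half of replicates also reaching 10%; inconclusive = mean and replicate majority disagree about reaching 10%; inactive = mean and most replicates under 10%.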
# Experiment: hypoxia response element reporter activation – cell-based, U2OS HRE-luciferase, luminescence, primary screen (AID 1910)
# Conditions: active compounds read high, screened at 7.5 µM (by protocol), normalized: DMSO 0%, desferrioxamine 100%
row,SMILES,activation
1,Nc1nc(NCCCN2CCOCC2)nc(Nc2ccccc2)c1[N+](=O)[O-],-0.302%
2,Cc1onc(-c2ccccc2Cl)c1C(=O)OCc1nnc(-c2ccccc2)o1,0.814%
3,COC(=O)C1CCN(C(=O)NC2CC(=O)N(c3ccc4c(c3)OCCO4)C2)CC1 (stereo not given),2.77%
4,CC(=O)Nc1ccccc1NC(=O)c1cc(C)cc(C)c1,-0.124%
5,Cc1ccc(C(=O)Nc2nnc(C3=COCCO3)o2)cc1C,0.0306%
6,CCCCn1c(N)c(N(CCOC)C(=O)COc2c(C)cccc2C)c(=O)[nH]c1=O,-0.338%
7,COc1ccc(C#Cc2c(-c3ccc(OC)cc3)oc3ccc(-c4ccc5c(c4)OCO5)cc23)cc1,2.6%
8,Oc1ccc2ccccc2c1N=Nc1nccs1,68.6% (active)
9,CCS(=O)(=O)c1ccc(-c2cccc(NC(=O)c3ccc(Br)o3)c2)nn1,-0.865%
10,COc1cccc(NC(=O)CSc2nccn(-c3ccc4c(c3)OCCO4)c2=O)c1,0.704%
11,Oc1ccc(/C=N/Nc2ccc(C(F)(F)F)cn2)cc1O,2.36%
12,O=C(COc1coc(CN2CCN(c3ccccc3)CC2)cc1=O)N1CCc2ccccc21,0.142%
13,CCCCCN(C(=O)CCC(=O)OCC(=O)NC1CCC(C)CC1)c1c(N)n(CCCC)c(=O)[nH]c1=O (stereo not given),0.288%
14,O=C1CCCN2N=C(SCC(=O)Nc3ccc(Br)cc3)SC2=N1,20.5% (active)
15,Cc1nc(-c2ccccc2)sc1C1(C)CC(c2cccnc2)=NO1 (stereo not given),5.85%
16,Oc1c(CN2CCN(c3ccc(F)cc3)CC2)cc(Cl)c2cccnc12,57.7% (active)
17,O=C(CCCO)N/N=C/c1cc(Br)ccc1O,-1.18%
18,C/C(=N\NC(=O)Cc1ccccc1[N+](=O)[O-])c1cccnc1,0.0865%
19,CC1(C)CC(=O)C(C=NCCN2CCN(C(=S)Nc3cccc(Cl)c3)CC2)=C(O)C1,233% (active)
20,CC1CN(C(=O)COC(=O)c2cccc(NS(=O)(=O)c3ccccc3)c2)CC(C)O1 (stereo not given),-0.538%
21,CC(=O)Nc1ccc(S(=O)(=O)N2CCC(NC(=O)c3ccccc3)CC2)cc1,-33.2%
22,CCOc1ccc(C(C)=O)cc1COC(=O)CNC(=O)c1cccs1,0.00171%
23,CCOC(=O)c1cc(C(C)C)sc1NC(=O)COC(=O)c1nccnc1N,-0.0851%
24,CC(=O)N1CCc2c(sc(NC(=O)CCS(=O)(=O)c3ccc(C)cc3)c2C(N)=O)C1,-0.0953%
25,COc1ccccc1C1=CC(=O)CCC1,0.17%
